From PubChem BioAssay (EPA / NIEHS) come the findings set out here.

Structures are written as SMILES. Results filed as inconclusive are left out. A structure can be active in one record and inactive in another. Activity calls are given as the source filed them. The calls were made as follows, unless noted: active = hit-call score of the fitted dose curve at least 0.9, where 1 is the maximum; inconclusive = response in the unintended direction; inactive = score below 0.9.

Read-out in test [1]: UDP glucuronosyltransferase (UGT1A6), UGT1A6 (gene 54578)
The experiment in a line: LTEA_HepaRG_UGT1A6: Life Technologies and Expression Analysis (LTEA) Assay for UDP glucuronosyltransferase (UGT1A6) using HepaRG (AID 2283539; active = hit-call score of the fitted dose curve at least 0.9, where 1 is the maximum; inactive = score below 0.9). The conditions noted are these: mRNA level, 48 h; actives raise or lower the signal. The method, boiled down: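 Measures mRNA change in HepaRG hepatic cells exposed 48 h to chemicals (eight-point, maximum 100 uM, 0.5% DMSO vehicle) in serum-free induction medium. Expression normalized to endogenous controls; DMSO served as negative control and baseline.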

Read-out in test [2]: X-box binding protein 1 (XBP1), XBP1 (gene 7494)
As to the kind of experiment: LTEA_HepaRG_XBP1: Life Technologies and Expression Analysis (LTEA) Assay for X-box binding protein 1 (XBP1) using HepaRG (AID 2283540; active = hit-call score of the fitted dose curve at least 0.9, where 1 is the maximum; inactive = score below 0.9). The conditions noted are these: mRNA level, 48 h; actives raise or lower the signal. In short, it runs like this: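 Eight concentrations (half-log, highest 100 uM, 0.5% DMSO) tested in duplicate on HepaRG cells over 48 h in serum-free induction medium; qRT-PCR of XBP1 normalised to ACTB, GAPDH, POLR2A.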

Test [3] can be described thus: LTEA_HepaRG_LDH_cytotoxicity: Cytotoxicity Assessment in the Life Technologies and Expression Analysis (LTEA) Assay (AID 2283563).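 As to AC50: LDH activity released into spent culture medium as a marker of cell death.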 In short, it runs like this: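 Spent-medium LDH after 48 h chemical exposure of HepaRG cells in serum-free induction medium; eight concentrations, half-log dilutions from 100 uM, duplicate wells, fitted upward relative to 0.5% DMSO.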
Test [4] can be described thus: TOX21_p53_BLA_p2_viability: Viability Assessment in the Tox21 HCT-116 p53 Agonism Beta-lactamase Assay, Phase 2 (AID 2283591).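 Also: compound exposure lasted 16 h at 37 °C; actives lower the ATP signal meaning cytotoxicity.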 In short, it runs like this:
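HCT116 p53-bla cells, 4000/well, dosed after 5 h plating (217-fold dilution of DMSO stocks) and incubated 16 h at 37C. Viability taken as cellular ATP by CellTiter-Glo luminescence after 30 min RT; signal loss marks cytotoxicity.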

Test [5] has as its target Cellular tumor antigen p53 (Homo sapiens) (UniProt P04637). The experiment in a line: TOX21_p53_BLA_p2_ratio: Tox21 HCT-116 p53 Agonism Beta-lactamase Assay, Ratio, Phase 2 (AID 2283592). In short, it runs like this: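 Human colon HCT116 cells with an inducible p53 beta-lactamase reporter are exposed to test chemicals for 16 h at 37C. Reporter induction is read as the 460/530 nm emission ratio after CCF4-AM loading, normalized to DMSO.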

Test [6] can be described thus: TOX21_p53_BLA_p3_viability: Viability Assessment in the Tox21 HCT-116 p53 Agonism Beta-lactamase Assay, Phase 3 (AID 2283593).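 Also: cells exposed to compound for 16 h before reading.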 The method, boiled down:
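HCT116 cells, 4000/well, dosed 5 h after plating by pin transfer (217-fold dilution from DMSO stock) and incubated 16 h at 37C, 5% CO2. Viability read as ATP luminescence with CellTiter-Glo after 30 min at room temperature.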

In test [7] the target is Cellular tumor antigen p53 (Homo sapiens) (UniProt P04637). As to the kind of experiment: TOX21_p53_BLA_p3_ratio: Tox21 HCT-116 p53 Agonism Beta-lactamase Assay, Ratio, Phase 3 (AID 2283596). In short, it runs like this: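 HCT116 p53-bla cells (4000/well) given compound in DMSO (217-fold dilution) after 5 h, incubated 16 h at 37C. CCF4-AM substrate 2 h at room temperature; 460/530 nm emission ratio, gain fitted against DMSO.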

The nature of test [8]: TOX21_p53_BLA_p4_viability: Viability Assessment in the Tox21 HCT-116 p53 Agonism Beta-lactamase Assay, Phase 4 (AID 2283597).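 Also: hits lower the luminescence signal meaning cytotoxicity.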 In short, it runs like this:
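Luminescent ATP readout (CellTiter-Glo, 30 min, room temperature) in the same wells as the p53 bla ratio. HCT116 cells were treated for 16 h at 37C with DMSO-dissolved compounds.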

The target in test [9] is Cellular tumor antigen p53 (Homo sapiens) (UniProt P04637). The experiment in a line: TOX21_p53_BLA_p5_ratio: Tox21 HCT-116 p53 Agonism Beta-lactamase Assay, Ratio, Phase 5 (AID 2283599). The method, boiled down:
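HCT-116 p53-bla cells (4000/well) plated 5 h, dosed with compound (217-fold DMSO dilution) for 16 h at 37 C; CCF4-AM substrate 2 h at room temperature. Activity is the 460/530 nm emission ratio (405 nm excitation), fitted in gain-of-signal direction versus DMSO.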

A short description of test [10]: TOX21_p53_BLA_p5_viability: Viability Assessment in the Tox21 HCT-116 p53 Agonism Beta-lactamase Assay, Phase 5 (AID 2283600). The method, boiled down: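 Seeded cells (4000/well) settle 5 h before compound addition. Plates then incubate 16 h at 37C, receive FRET substrate for 2 h, and finally CellTiter-Glo, with luminescence measured after a 30 min room-temperature incubation.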

Test [11] concerns the target Cellular tumor antigen p53 (Homo sapiens) (UniProt P04637). The experiment in a line: TOX21_p53_BLA_p4_ratio: Tox21 HCT-116 p53 Agonism Beta-lactamase Assay, Ratio, Phase 4 (AID 2283601). In short, it runs like this:
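HCT-116 p53 beta-lactamase reporter cells (4000/well) preincubated 5 h, then compound (217-fold dilution of DMSO stock) for 16 h at 37C. CCF4-AM substrate added 2 h at room temperature; 460/530 nm emission ratio fitted upward versus DMSO.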

Test [12] is described as follows: Tanguay_ZF_120hpf_MORT_legacy: (Legacy) Oregon State University Tanguay Lab 120 Hour Post-fertilization zebrafish Assay for Mortality (AID 2283633).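 As to AC50: fitted as increase in binary mortality versus DMSO negative control.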 The method, boiled down: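 Single dechorionated Tropical 5D embryos were held with test chemical (0.64% DMSO final) from 6 to 120 hpf at 28C under foil. Deaths at 24 or 120 hpf were recorded as binary calls, analysed for increase over DMSO controls.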

Test [13] in a line: Tanguay_ZF_120hpf_YSE_legacy: (Legacy) Oregon State University Tanguay Lab 120 Hour Post-fertilization zebrafish Assay for Yolk Sac Edema (AID 2283634).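 As to AC50: actives raise the incidence of yolk sac edema above the DMSO baseline.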 The method, boiled down:
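Single dechorionated embryos were held in sealed plates at 28C with test chemical (0.64% DMSO final) from 6 hpf until 120 hpf. Edema of the yolk sac was then recorded as a binary endpoint; non-mortality endpoints were skipped for dead embryos.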

Test [14] in a line: Tanguay_ZF_120hpf_AXIS_legacy: (Legacy) Oregon State University Tanguay Lab 120 Hour Post-fertilization zebrafish Assay for Body Axis Malformation (AID 2283635).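 As to AC50: potency for an increased fraction of larvae scored with body axis malformation.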 In short, it runs like this: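 Each dechorionated embryo was exposed alone from 6 hpf, with DMSO at 0.64% (vol/vol) and trimethyltin chloride 5 uM as positive control. Axis malformation was recorded at 120 hpf unless the embryo had died.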

The nature of test [15]: Tanguay_ZF_120hpf_EYE_legacy: (Legacy) Oregon State University Tanguay Lab 120 Hour Post-fertilization zebrafish Assay for Eye Malformation (AID 2283636).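 Also: binary presence or absence of eye malformation scored by brightfield in 120 hpf larvae.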 In short, it runs like this: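 Dechorionated Tropical 5D zebrafish embryos, one per well from 6 hpf, static exposure to 120 hpf at 28C, 0.64% DMSO. Eye malformation scored present/absent by brightfield; dead embryos not scored.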

The nature of test [16]: Tanguay_ZF_120hpf_JAW_legacy: (Legacy) Oregon State University Tanguay Lab 120 Hour Post-fertilization zebrafish Assay for Jaw Malformation (AID 2283638).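 As to AC50: active means more embryos with jaw malformation than DMSO controls.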 In short, it runs like this:
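Wild-type 5D embryos, chorion removed at 4 hpf, dosed singly from 6 hpf; 28C static, sealed, foil-covered, to 120 hpf. Endpoint: jaw defect yes/no (brightfield); mortality excludes scoring.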

The nature of test [17]: Tanguay_ZF_120hpf_OTIC_legacy: (Legacy) Oregon State University Tanguay Lab 120 Hour Post-fertilization zebrafish Assay for Otic Vesicle Malformation (AID 2283639). The method, boiled down:
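Tropical 5D wild-type zebrafish embryos were exposed statically in sealed, foil-covered plates at 28C until 120 hpf, with 0.64% (vol/vol) DMSO final. Otic vesicle malformation was scored present/absent by brightfield microscopy, with DMSO as baseline.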

The nature of test [18]: Tanguay_ZF_120hpf_PE_legacy: (Legacy) Oregon State University Tanguay Lab 120 Hour Post-fertilization zebrafish Assay for Pericardial Edema (AID 2283640).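 As to AC50: potency for increased incidence of pericardial edema versus DMSO baseline.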 The method, boiled down: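 Zebrafish larvae are exposed from early development to 120 hpf at 28C, with 0.64% DMSO final. Each surviving larva receives a yes/no pericardial edema call by brightfield imaging, analysed relative to the DMSO baseline.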

Test [19] can be described thus: ATG_XTT_Cytotoxicity: Cytotoxicity Assessment in the Attagene TRANS-FACTORIAL HepG2 Assay (AID 2283584). The method, boiled down:
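24 h chemical exposure of reporter-transfected HepG2; XTT signal loss vs DMSO indicates cytotoxicity.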

Test [20] in a line: Tanguay_ZF_120hpf_SNOU_legacy: (Legacy) Oregon State University Tanguay Lab 120 Hour Post-fertilization zebrafish Assay for Snout Malformation (AID 2283637). The method, boiled down: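 Dechorionated tropical 5D wild-type zebrafish embryos exposed statically from 6 to 120 hpf at 28C, one per well, in 0.64% DMSO. Snout malformation scored as present/absent by brightfield at 120 hpf; dead embryos not scored.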

Sequence of Cellular tumor antigen p53 (Homo sapiens) (P04637 whole entry, looked up): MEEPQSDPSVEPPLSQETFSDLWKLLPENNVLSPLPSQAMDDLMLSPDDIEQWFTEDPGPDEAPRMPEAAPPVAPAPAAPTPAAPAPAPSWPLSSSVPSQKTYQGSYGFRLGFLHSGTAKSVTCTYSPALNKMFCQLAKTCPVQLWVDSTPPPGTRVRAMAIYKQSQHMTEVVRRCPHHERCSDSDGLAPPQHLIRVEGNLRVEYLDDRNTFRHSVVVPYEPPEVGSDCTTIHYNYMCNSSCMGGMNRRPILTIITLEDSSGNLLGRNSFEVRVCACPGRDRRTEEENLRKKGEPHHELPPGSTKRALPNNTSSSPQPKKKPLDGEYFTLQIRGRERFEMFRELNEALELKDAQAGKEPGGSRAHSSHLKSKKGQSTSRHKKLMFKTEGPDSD

`CC(C)(C)c1cc(O)c(C(C)(C)C)cc1O`: the half-maximal activity concentration (AC50) – broadly, the midpoint of the concentration-response curve, whichever way the signal moves – in test [1] was 91.3 µM (active); in test [3] it was 73.5 µM (active); in test [5], 80.1 µM (active); in [7] it was 71.6 µM (active); in [8], 69 µM (active); in [9] it was 90.5 µM (active). The half-maximal activity concentration (AC50) in [12] is 11 µM (active); in test [13], 25.7 µM (active); in [14], 25.7 µM (active); in [16] it was 47.5 µM (active); in [18], 34.3 µM (active). In addition, the compound was classed as inactive in [2], in [4], in [6], in [10], in [11] and in [15]. Besides, the call in test [17] was inactive.
Regarding `CCOC(=O)CCC(=O)OCC`, the compound was classed as inactive in test [1], in [2], in [3], in test [19], in test [4] and in test [5]. Moreover, the outcome in test [7], in test [9], in [10], in [11], in test [12] and in test [13] was inactive. Moreover, the outcome in test [14], in test [15], in [20], in test [16], in [17] and in test [18] was inactive.
Regarding `O=C(N[C@@H](Cc1ccccc1)[C@@H](O)C(=O)N1C[C@@H](O)[C@@H](O)C1)c1cc2cc(Cl)ccc2[nH]1`, the compound was called inactive in test [1], in [3], in test [4], in test [5], in [6] and in test [7]. The result in [9], in test [10], in [11], in test [12], in test [13] and in test [14] was inactive. Also, the call in test [15], in test [20], in test [16], in test [17] and in test [18] was inactive. The concentration at half-maximal activity (AC50) is 50 µM (active) in test [2] and 71 µM (active) in test [8].
With `Cc1ccc(N(C)C)cc1`, the compound was called inactive in test [1], in [2], in [3], in test [4], in test [5] and in [6]. For the same compound, the outcome in test [7], in [8], in [9], in test [10], in [11] and in [12] was inactive. The result in test [13], in test [14], in test [15], in [20] and in [16] was inactive.
`CCc1c(C(=O)NN2CCCCC2)nn(-c2ccc(Cl)cc2Cl)c1-c1ccc(Br)cc1`: the AC50 is 73.6 µM (active) in test [1]; 74.9 µM (active) in [2]; 61.6 µM (active) in [3]; 5.6 µM (active) in test [4]; 9.14 µM (active) in test [6]; 2.1 µM (active) in [8]. Besides, the result in test [5], in [7], in test [9], in [10], in [11] and in test [12] was inactive. For the same compound, the compound was classed as inactive in test [13], in [14], in test [15], in [16], in [17] and in test [18].
Turning to `COCCOCCOC`, the result in test [1], in test [3], in test [19], in test [4], in [5] and in test [7] was inactive. Besides, the result in test [9], in test [10], in [11], in test [12], in test [13] and in test [14] was inactive. The compound was called inactive in test [15] and in test [18]. Further, in test [2], the concentration at half-maximal activity (AC50) is 1.16 µM (active).
`CCOc1ccc2c(c1)C(C)=CC(C)(C)N2`: the call in test [1], in test [2], in test [3], in test [4], in [5] and in test [6] was inactive. The outcome in test [7], in test [8], in [9], in test [10], in [11] and in [12] was inactive. In addition, the outcome in test [13], in [14], in [15], in [17] and in [18] was inactive. The concentration at half-maximal activity (AC50) in test [9] was 67.7 µM (active); in [11], 76.6 µM (active); in [20] it was 19.4 µM (active); in test [16], 15.9 µM (active).
